Experiments:
Assay in all cases: PBM binding z-score (relative to random genomic background probes); higher = stronger binding; sequences stand for … in GC…GCGATTGACAGCGTAGAATGAAGG
[1] = test system: RARg:RXRa (NR concentration 270 nM, RXRa partner concentration 90 nM)
How it was run: (§1)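 Binding buffer was PBS pH 7.4 with 2% milk, 0.02% Triton X-100, 1 mM DTT, 0.2 mg/mL BSA and 0.4 mg/ml salmon testes DNA. In it, ligand-free nuclear receptor dimers were incubated 1 h on custom Agilent 4×180K protein-binding microarrays carrying double-stranded probes. Antibodies against each partner (one per run) detected binding, and z-scores were calculated against random background probes after regression normalization of scanned fluorescence.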

[2] = test system: RARg homodimer (NR concentration 270 nM)
How it was run: as §1

[3] = test system: RXRa DBDmut IVT, anti-RXR (DBD mutation: RXRa K156A/R161A, NR concentration 90 nM)
How it was run: as §1

[4] = test system: RXRa homodimer (NR concentration 180 nM)
How it was run: as §1

[5] = test system: THRa:RXRa (NR concentration 90 nM, RXRa partner concentration 90 nM)
How it was run: as §1

[6] = test system: THRa homodimer (NR concentration 90 nM)
How it was run: as §1

[7] = test system: VDR homodimer (NR concentration 270 nM)
How it was run: as §1

| Sequence | PBM binding z-score [1] | PBM binding z-score [2] | PBM binding z-score [3] | PBM binding z-score [4] | PBM binding z-score [5] | PBM binding z-score [6] | PBM binding z-score [7] |
| --- | --- | --- | --- | --- | --- | --- | --- |
| CGAACTAGGTCATTGACAGGACAATGAATAGTAA | 4.78 | 4.69 | 2.44 | 2.79 | 2.91 | 0.699 | 1.62 |
| ACTTACGGCTCAACGAGGTTATAGCACGCGTATA | 0.411 | 0.49 | 0.343 | 0.9 | 1.33 | 0.562 | 0.756 |
| ATCGAAAGGTCGACGAGGTGAGTAAACACCGTTT | 4.4 | 4.12 | 0.855 | 4.54 | 3.78 | 0.706 | 0.649 |
| ACTTAAGGGTCAACGAGGTTATAGCACGCGTATA | 6.9 | 6.85 | 3.8 | 7.56 | 4.4 | 1.07 | 5.42 |
| CAAACTAGGTCAAGGTCTAAGTCGGTTTGTGCCA | 3.81 | 4.71 | 1.44 | 2.49 | 3.15 | 1.57 | 1.14 |
| ATATGTAGGTTAGCTGAGGTCATTCAGACTAGGC | 3.95 | 3.72 | 1.9 | 4.53 | 5.33 | 4.38 | 5.55 |
| CGAACTAGGTCTAAGGACAGTGAAAGGCGACGTA | -0.0449 | 0.382 | 0.0916 | 0.0481 | 2.65 | 1.96 | -0.112 |
| AGAATGAGGTTACTAAAGATCAGGGAAACGCTTG | 1.61 | 1.25 | 0.94 | 1.59 | 2.19 | 0.398 | 0.00246 |
| CAAACTAGGTCACAGTGGTCAAAGTCCGTGCGTA | 4.19 | 5.18 | 1.51 | 3.32 | 3.17 | 1.43 | 1.23 |
| TAGCCTAGGTCATGGGCCAGTGTACCACGCGAAC | 4.41 | 4.65 | 0.252 | 3.76 | 3.13 | 1.23 | 0.706 |
| CCTTACGGGTTACTCCAGGTTATAGCATCGGAGT | 0.987 | 0.779 | -0.0626 | 1.26 | 4.49 | 0.236 | 0.487 |
| TGTCAATGTTCAAAGGTAACGTAAGTATCCACAC | 0.811 | 0.759 | -0.404 | 0.776 | 1.24 | -0.064 | -0.453 |
| TAGCCTAGGTCACATCGGGCCAGTATACGCTATA | 4.02 | 4.72 | 0.602 | 3.09 | 4.5 | 1.15 | 0.412 |
| ATATGTAGGTTAGCTGGGGTCATTCACACTAGGC | 4.14 | 3.12 | 1.95 | 5.25 | 5.01 | 3.56 | 5.37 |
| CGTCCAAAGTCAAAGGTCAGTGAAGAGATGACGG | 4.93 | 5 | 0.813 | 5.96 | 2.81 | 0.117 | 0.98 |
| CACACTAGGTCACAGAGGTCAAAGTCCGTGCGTA | 7.55 | 8.04 | 3.26 | 8.19 | 4.84 | 3.29 | 7.03 |
| CCTTACGGGTCACGAGGTTGTAGCACGACGAGCG | 5.67 | 5.42 | 2.05 | 6.5 | 3.19 | 0.351 | 1.99 |
| TCTTGTAGATCGATAGAGGTTAAGAAAGTGCGCT | 0.525 | 0.389 | 0.591 | 1.1 | 1.48 | -0.46 | 0.0902 |
| CCTACGGGGCCACGAAAGGTCATTGATTCAGTGA | 5.49 | 5.3 | 0.662 | 5.74 | 4.64 | 0.878 | 2.64 |

| Sequence | PBM binding z-score [1] | PBM binding z-score [2] | PBM binding z-score [3] | PBM binding z-score [4] | PBM binding z-score [5] | PBM binding z-score [6] | PBM binding z-score [7] |
| --- | --- | --- | --- | --- | --- | --- | --- |
| CGTCCAAGGTCATTGGAGGTCAGTGAAGACAGAT | 7.03 | 7.55 | 4.46 | 6.96 | 5.19 | 3.37 | 5.22 |
| TCTAGTTGGTCACGGAGGTCACAAACGACGGGTA | 4.49 | 5 | 0.949 | 4.62 | 3.39 | 2.07 | 2.78 |
| AGAATGAGATTACCAAAGATCAGGGAAACGCTTG | 0.145 | 0.36 | -0.574 | 0.178 | -0.261 | -0.869 | -0.177 |
| AGCGAAAGGTCGAGGTGAGTATAGAGAAAGGGAA | 4.32 | 4.24 | 0.946 | 4.46 | 2.89 | 0.747 | 0.467 |
| AGTCAAAGTTCATCTAGGTCACGTAAGATATGCT | 6.63 | 7.35 | 4.81 | 5.75 | 4.62 | 2.83 | 7.84 |
| ATCGAAAGGTCGACGCGGTGAGTATACACCGTTT | 4.07 | 4.09 | 1.12 | 3.83 | 1.97 | -0.506 | 0.391 |
| TCTGCTAGGTCAACGATGGTCAGTTAATCTGCTA | 4.12 | 4.95 | 0.834 | 2.5 | 2.93 | 0.73 | -0.183 |
| TCGCCTAGGTCATGGGCCAGTATACCACGCGAAC | 4.24 | 4.78 | 1.21 | 3.7 | 3.15 | 1.58 | 0.535 |
| TAGCCTAGGTCATGCGGCCCAGTATAGTGTCGGC | 3.79 | 4.07 | 0.176 | 2.87 | 2.89 | 0.868 | 0.276 |
| AGAATGAGGTTAAACGTAGATCAGGGAAGAAAGT | 2.9 | 1.54 | 2.08 | 3.22 | 2.55 | 0.549 | 1.04 |
| AGAATGAGGTCACCAAAGATCAGGGAAACGCTTG | 6.82 | 7.16 | 4.12 | 7.51 | 4.63 | 3.75 | 3.69 |
| CGAACGAGGTCATTGACAGGACAGTGAATAGTAA | 7.11 | 6.33 | 4.84 | 7.11 | 4.06 | 2.45 | 5.66 |
| CCAACTGGGCCAAAAAGGTCATTGATGCCGATAA | 4.71 | 4.35 | 0.992 | 5.08 | 3.11 | 0.427 | 2.62 |
| CGAACTAGGTCAAGGACAGTAAATCTCCGCACGC | 4.01 | 4.54 | 1.47 | 2.55 | 3.16 | 2.01 | 0.575 |
| TCTCGGAGGAAACGAAAGGTCAGAGCTCGACATC | 4.03 | 3.59 | 0.822 | 4.07 | 2.59 | 0.0929 | 0.612 |
| ATCGAAAGGTCGAAGGTGCGTATACCCACCCGAA | 3.93 | 3.91 | 1.37 | 4.23 | 1.66 | -0.362 | 0.858 |
| ATATGTAGGTTACATCCGGGTCATCCAGGCTATG | 3.98 | 2.1 | 0.681 | 2.89 | 3.89 | 2.64 | 2.44 |
| CCTTACGGGTCACTCCAGGTTATATCATCGGAGT | 4.35 | 4.43 | 1.46 | 4.17 | 5.19 | 0.814 | 1.49 |
| CGTCCAAGGTTAAGGTCAGTGAAAGAGACTCGAA | 4.2 | 4.7 | 1.71 | 3.45 | 3.83 | 3.83 | 1.79 |

| Sequence | PBM binding z-score [1] | PBM binding z-score [2] | PBM binding z-score [3] | PBM binding z-score [4] | PBM binding z-score [5] | PBM binding z-score [6] | PBM binding z-score [7] |
| --- | --- | --- | --- | --- | --- | --- | --- |
| TAGCCTAGTTCATTCAGGGGCCAGTATAGAAAGC | 3.6 | 1.34 | 2.96 | 0.328 | 1.68 | -0.0964 | 2.71 |
| CGAACAAGGTCATTGACAGGACAGTGAATAGTAA | 6.27 | 5.95 | 4.45 | 5.53 | 3.96 | 2.16 | 3.2 |
| AGAATGAGGTTAAGTTCAGGGAAACAGAATACAT | 3.41 | 2.98 | 2.38 | 3.6 | 3.34 | 1.48 | 3.44 |
| AGAATGAGGTCATACGTAGATCAGGGAAGAAAGT | 6.31 | 5.97 | 4.7 | 6.67 | 4.18 | 3.25 | 4.56 |
| TGTCAACGTTCAAAGGTAACGTAAGTATCCACAC | 1.28 | 1.09 | -0.465 | 1.27 | 1.46 | -0.221 | -0.0342 |
| TTACCAAGGTCAAGGTCGTTGATCCCTCTGTAGA | 6.48 | 6.91 | 3.27 | 6.84 | 4.38 | 3.6 | 4.9 |
| CGAACGAGGTCAAAGGACAGTGAAAGGCGACGTA | 6.46 | 6.17 | 4.61 | 6.91 | 3.88 | 1.79 | 3.52 |
| ATATGTAGGTTAGCTGGGGTCCTTCAGACTAGGC | 0.698 | 0.529 | 0.183 | 0.692 | 3.45 | 0.268 | 0.249 |
| AAAACAGGGTCATCGTAGGCCAGAGTACGCACAG | 6 | 5.11 | 3.74 | 7.23 | 4.81 | 1.58 | 4.06 |
| CCGAGTAGGTTACTAGGGGGCATTCAGTGCGAAT | 2.46 | 2.1 | 1.4 | 1.72 | 3.57 | 0.676 | 3.59 |
| CCTAGCAGGCCAATCTAGGTCACTCAAGGCTTGA | 1.5 | 1.85 | 0.439 | 0.64 | 4.18 | 1.57 | 0.1 |
| CCTACTGGGCCATTCAGAGGTCAATGATCATATG | 4.55 | 3.43 | 0.406 | 3.05 | 2.97 | 1.32 | 1.44 |
| CCTACTGGGCCATTCAGAGGGCATTGATCATATG | 1.43 | 0.891 | -0.189 | 0.134 | 0.0655 | -0.325 | 0.582 |
| CGTCAAAGTTCAACTGAGGTAACGTAAAGCACGC | 6.11 | 6.84 | 4.76 | 5.4 | 5.27 | 1.89 | 4.07 |
| AGAATGAGGTCAAGATCAGGGAAACAGAATACAT | 6.53 | 6.24 | 4.15 | 6.66 | 4.29 | 2.98 | 3.31 |
| CGAACTAGGTCATCCAGGACCGTGAATACATTGA | 3.95 | 4.72 | 2.15 | 2.82 | 3.12 | 0.969 | 0.996 |
| CCGACTGGGGCAAGGTCACCATAACGCACAGCCA | 4.32 | 4.45 | 0.549 | 4.37 | 3.66 | 2.7 | 2.02 |
| ATCGAAAGGTCGAAGGTGAGCATACCCACCCGAA | 4.35 | 3.86 | 0.654 | 5.22 | 2.36 | 0.23 | 0.602 |
